Measured values published in PubChem BioAssay (Tox21).
The source made the active and inactive calls. The call rests on the fitted dose curve; in most records, active means well fitted curve in the direction sought with a large enough effect in the repeat runs; inconclusive means weak or mixed curves; inactive means flat fitted curve, though single readings scatter.

Assay: qHTS assay to test for compound auto fluorescence at 590 nm (red) in HepG2 cells (AID 720674)
Details: HepG2 autofluorescence, red 540/590 nm, 1 h; series mostly up to 91.3 µM
Description: U.S. Tox21 Program National Center for Advancing Translational Sciences [NCATS] NIH Chemical Genomics Center [NCGC] U.S. Environmental Protection Agency [EPA] National Institutes of Environmental Health Sciences [NIEHS] National Toxicology Program [NTP] U.S. Food and Drug Administration [FDA] Tox21 Assay Overview: Compound auto fluorescence often interferes with screening of the compound library against various biological targets and signaling pathways. Some of these compounds may have fluorophoric properties. Such properties may interfere with the assay outputs resulting in false positives and/or negatives. To decrease such complications and ensure the compound activities are relevant in terms of biological response, the Tox21 10K compound library was screened for auto fluorescence. From the fluorophores used as reporter signals in our screening assays, the auto fluorescence equivalencies of compounds against three fluorophores have been evaluated: Triamterene, Fluorescein and Rose Bengal sodium for blue, green and red fluorescence, respectively. The fluorescence intensities were measured using Excitation/Emission wavelengths at 405/460nm, 485/535nm and 540/590nm for blue, green and red labels, respectively. This assay includes the red fluorescence data.
Tox21 Assay Protocol Summary: 2,000 HepG2 cells in 5 uL of culture medium (MEM containing 10% FBS) per well were dispensed into black wall/clear bottom 1536-well plates using a Multidrop Combi Dispenser (ThermoFisher Scientific, Waltham, MA). The assay plates were incubated overnight at 37 C to allow cell attachment to the well bottom, followed by the transfer of 23 nL compound or DMSO vehicle by a pintool work station (Kalypsys , San Diego, CA). After the assay plates were incubated for 1 hr at 37 C and 5% CO2, fluorescence intensities in the assay plates were measured by an Envision (PerkinElmer, Shelton, CT) plate reader using three labels for measuring blue, green and red fluorescence at […] 460, 535 and 590 nm respectively.
On the % scale 0 is the no-effect control and ±100 the full control effect.

Row | Structure (SMILES) | outcome | fluorescence, relative to Rose Bengal
1 | O=C1NCC2(CCN(CCc3ccccc3)CC2)O1 | inactive | –
2 | CCc1cc(C(C)(C)C)c(O)c(C(C)(C)C)c1 | inactive | –
3 | CCCOC(=O)c1cc(O)c(O)c(O)c1 | inactive | –
4 | O=C(O)CCc1ccccc1 | inactive | –
5 | CCN(CC)CCOc1ccc(/C(=C(\Cl)c2ccccc2)c2ccccc2)cc1 | inactive | –
6 | Clc1ccc2c(c1)C(N1CCNCC1)=Nc1ccccc1O2 | inactive | –
7 | C=CC(=O)OCCCCCCOC(=O)C=C | inactive | –
8 | CC(=O)OCC1=C(C(=O)O)N2C(=O)[C@@H](NC(=O)Cc3cccs3)[C@H]2SC1 | inactive | –
9 | CC1COc2c(N3CCN(C)CC3)c(F)cc3c(=O)c(C(=O)O)cn1c23 (stereo not given) | inactive | –
10 | O=S(=O)(O)c1ccc2nc(-c3ccccc3)[nH]c2c1 | inactive | –
11 | Cc1occc(=O)c1OC(=O)C(C)C | inactive | –
12 | Cc1c(O)cccc1C(=O)N[C@@H](CSc1ccccc1)[C@H](O)CN1C[C@H]2CCCC[C@H]2C[C@H]1C(=O)NC(C)(C)C | inactive | –
13 | Cc1cccc(O)c1C | inactive | –
14 | C1COC(NC(C2CC2)C2CC2)=N1 | inactive | –
15 | Cc1cc(C2(c3cc(C)c(O)cc3C)OS(=O)(=O)c3ccccc32)c(C)cc1O | inactive | –
16 | CCCCN(CCO)CCCC | inactive | –
17 | CCc1ccc(C(c2ccc(CC)cc2)C(Cl)Cl)cc1 | inactive | –
18 | O=C(O)c1cccc(C(=O)O)c1 | inactive | –
19 | c1ccc2c(c1)-c1cccc3c1c-2cc1ccccc13 | inactive | –
20 | CCCN[C@H]1CCc2nc(N)sc2C1 | inactive | –

Row | Structure (SMILES) | outcome | fluorescence, relative to Rose Bengal
21 | O=C(O)CP(=O)(O)O | inactive | –
22 | Cc1cc(OCCOCC[N+](C)(C)Cc2ccccc2)ccc1C(C)(C)CC(C)(C)C | inactive | –
23 | CC(C)CCOC(=O)c1ccc(N(C)C)cc1 | inactive | –
24 | COc1nc(C)nc(Cl)c1NC1=NCCN1 | – | 0.0093% [at 18.6 µM] (inactive)
25 | CCCNC(C)C(=O)Nc1ccccc1C (stereo not given) | inactive | –
26 | COC(=O)c1cccc(C(=O)OC)c1 | inactive | –
27 | NC(N)=NC(=O)Cc1c(Cl)cccc1Cl | inactive | –
28 | COc1ccc(CCN2CCC(Nc3nc4ccccc4n3Cc3ccc(F)cc3)CC2)cc1 | inactive | –
29 | C/C=C/c1ccc(OCC)c(O)c1 | inactive | –
30 | Oc1ccc(Cl)cc1Cc1cc(Cl)ccc1O | inactive | –
31 | N[C@@H]1CONC1=O | inactive | –
32 | CCCCOCCOC(=O)c1ccccc1C(=O)OCCOCCCC | inactive | –
33 | Cc1cccc2n[nH]nc12 | inactive | –
34 | CCn1c2ccccc2c2cc(N)ccc21 | inactive | –
35 | CCCCCCCCCCCCc1ccccc1O | inactive | –
36 | COc1ccc(CCN(C)CCCC(C#N)(c2ccc(OC)c(OC)c2)C(C)C)cc1OC (stereo not given) | inactive | –
37 | CCCCCCCCCCCCCCCCCl | – | -0.733% [at 18.6 µM] (inactive)
38 | CC(C)(O)CCC(C)(C)O | inactive | –
39 | NCCCCCC(=O)O | – | -0.673% [at 18.6 µM] (inactive)
40 | CC(N)=O | inactive | –
